The source made the active and inactive calls. Unless noted, the rule behind the calls is not given here.
Tests used:
[1] = tested on: XIP peptide (Xip251-270) binding; experiment: small-molecule binders of XIP peptide, primary screen, biochemical, small-molecule microarray, fluorescence 635/667 nm, 0.1 µg/mL protein (AID 1182); conditions: fluorescent protein binding, 635 nm, higher = more signal, called active from +8 up or from −8 down
[2] = tested on: XIP peptide (Xip251-270); experiment: small-molecule binders of XIP peptide, primary screen, biochemical, small-molecule microarray, fluorescence 635/667 nm, 0.5 µg/mL protein (AID 1183); conditions: small-molecule microarray binding, fluorescence 635 nm; higher = more signal
[3] = Plasmodium falciparum growth inhibition, primary screen, strain 3D7, DAPI fluorescence, 100 nL (AID 1184);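 note: parasites grown inside human red blood cells in medium with human serum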; conditions: P. falciparum 3D7 growth, 3 d, higher = more signal
[4] = molecular target: Homeobox protein Hox-A13 (Mus musculus) (UniProt Q62424); experiment: inhibitors of HoxA13-DNA binding, primary screen, biochemical, fluorescence polarization, labeled oligonucleotide (AID 1185); conditions: 15 min, higher = more signal, called active from +8 up or from −8 down
[5] = inhibitors of hydroxyurea-induced Chk1 phosphorylation, primary screen, imaging, HeLa, phospho-Chk1 antibody, percent positive cells (AID 1186); conditions: hydroxyurea-induced phospho-Chk1 immunofluorescence imaging, higher = more signal
[6] = inhibitors of hydroxyurea-induced Chk1 phosphorylation, primary screen, imaging, HeLa, phospho-Chk1 nuclear intensity (AID 1187); conditions: hydroxyurea-induced phospho-Chk1 immunofluorescence imaging, higher = more signal

Chain of Homeobox protein Hox-A13 (Mus musculus) (Q62424 whole entry, looked up): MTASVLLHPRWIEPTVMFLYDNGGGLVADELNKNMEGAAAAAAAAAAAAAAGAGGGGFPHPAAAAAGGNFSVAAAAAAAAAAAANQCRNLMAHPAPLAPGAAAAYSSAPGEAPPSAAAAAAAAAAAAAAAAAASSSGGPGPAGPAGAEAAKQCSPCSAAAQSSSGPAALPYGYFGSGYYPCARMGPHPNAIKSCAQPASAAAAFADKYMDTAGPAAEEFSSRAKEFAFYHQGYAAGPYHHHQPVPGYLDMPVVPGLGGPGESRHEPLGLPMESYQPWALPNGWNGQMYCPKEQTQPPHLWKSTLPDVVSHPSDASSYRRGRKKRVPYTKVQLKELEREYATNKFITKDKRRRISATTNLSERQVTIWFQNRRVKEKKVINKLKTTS

SMILES	composite z-score [1]	composite z-score [2]	z-score [3]	z-score [4]	z-score [5]	z-score [6]
O=C1C2C=CC(C(O)c3ccco3)N(Nc3ccccc3)C2C(=O)N1c1ccccc1 (configuration not stated)	1.11 (inactive)	0.8	0.125	-2.27 (inactive)	0.209 (inactive)	-0.0253 (inactive)
COc1cc2c(cc1O)C(c1ccc(CN3CCCC3)cc1)N(C)CC2 (configuration not stated)	-0.389 (inactive)	-0.819	-1.58	-2.85 (inactive)	0.227 (inactive)	0.129 (inactive)
C=CCC(OC(C)=O)[C@@H]1[C@@H](N(Cc2ccc(-c3cccc(C(F)(F)F)c3)o2)C(=O)Cc2ccc(OC)cc2)c2cc(OCCCO)ccc2N1C(=O)Cc1ccc2ccccc2c1 (some centres not stated)	0.0389 (inactive)	0.625	-2.17	-1.9 (inactive)	0.162 (inactive)	0.375 (inactive)
CCC(CC)C(O)C1C=CC2C(=O)N(c3ccccc3)C(=O)C2N1Nc1ccc([N+](=O)[O-])cc1 (configuration not stated)	0.39 (inactive)	0.493	1.38	-3.49 (inactive)	-0.37 (inactive)	-1.56 (inactive)
COc1ccc([Si](C)(C)[C@H]2[C@H](CCO)O[C@@]3(C(=O)N(Cc4ccccc4)c4ccc(N5CCOC5=O)cc43)[C@@H]2C)cc1	0.16 (inactive)	0.52	-1.75	-3.27 (inactive)	-0.796 (inactive)	-0.721 (inactive)
COCCOC(=O)N1C(=O)[C@@]2(c3cc(C#CCNC(N)=O)ccc31)[C@H](c1ccc(OCCO)cc1)N1[C@H](c3ccccc3)[C@H](c3ccccc3)OC(=O)[C@H]1[C@@H]2C(=O)NC[C@H](O)c1ccccc1	0.586 (inactive)	0.644	-0.599	-1.94 (inactive)	-0.3 (inactive)	-0.102 (inactive)
C=CCNC(=O)[C@H]1[C@@H]2C(=O)O[C@@H](c3ccccc3)[C@@H](c3ccccc3)N2[C@@H](c2ccc(OCCO)cc2)[C@]12C(=O)N(C(=O)OCCOC)c1ccc(C#Cc3ccc(OC)cc3)cc12	0.0294 (inactive)	0.719	-2.38	4.25 (inactive)	-0.499 (inactive)	-0.744 (inactive)
CCOC(=O)C1=C[C@@H](C(C)(C)C)N(S(=O)(=O)c2ccc(C)cc2)[C@H]1c1cccc(Cl)c1	-0.248 (inactive)	0.765	-2.08	0.0204 (inactive)	0.347 (inactive)	-0.136 (inactive)
CC(CO)N1C(=O)[C@@H]2[C@H]3C(=O)OCC=C[C@H]3OC23C=CCN(c2ccc(Cl)cc2)C(=O)[C@@H]13 (some centres not stated)	-0.4 (inactive)	-0.862	0.599	-3 (inactive)	-0.985 (inactive)	-0.995 (inactive)
COc1cc(NN2C(C(O)c3ccc(I)cc3)C=CC3C(=O)N(c4ccccc4)C(=O)C32)cc(OC)c1OC (configuration not stated)	0.204 (inactive)	0.816	-0.908	-4.54 (inactive)	0.505 (inactive)	0.241 (inactive)
O=C1C2C=CC(C(O)C=Cc3ccc([N+](=O)[O-])cc3)N(Nc3ccccc3)C2C(=O)N1c1ccccc1 (configuration not stated)	-0.375 (inactive)	0.596	-0.054	-4.58 (inactive)	-0.744 (inactive)	-0.913 (inactive)
CC(C)(C)OC(=O)CC[C@]12N=C(c3ccc(OCCCO)cc3)O[C@H]1c1ccccc1N(Cc1ccccc1)C2=O	-0.326 (inactive)	0.802	-2.21	-0.817 (inactive)	-0.022 (inactive)	0.363 (inactive)
COc1ccc([Si](C)(C)[C@@H]2[C@@H](CC(=O)N3Cc4ccccc4C[C@H]3CO)O[C@]3(C(=O)N(c4ccccc4)c4ccccc43)[C@H]2C)cc1	3.93 (inactive)	0.546	-2.38	-4.85 (inactive)	-0.0103 (inactive)	-0.192 (inactive)
COc1cc(NN2C(C(O)C3CCCCC3)C=CC3C(=O)N(c4ccccc4)C(=O)C32)cc(OC)c1OC (configuration not stated)	1.15 (inactive)	0.751	-0.495	-4.43 (inactive)	0.0699 (inactive)	-0.253 (inactive)
[N-]=[N+]=NCc1ccccc1[C@@H]1OC(c2ccc(OCCCO)cc2)=N[C@]1(Cc1ccccc1N=[N+]=[N-])C(=O)NCCN1CCOCC1	0.24 (inactive)	0.878	-2.45	-4.64 (inactive)	-0.276 (inactive)	-0.22 (inactive)
CC(C)CCC[C@@H](C)[C@H]1CC[C@@]2(C)C3=C(CC[C@]12C)[C@@]1(C)CC[C@H](OC(=O)c2ccccc2)C(C)(C)C1CC3 (some centres not stated)	0.276 (inactive)	0.0627	-0.544	-1 (inactive)	-0.531 (inactive)	-0.299 (inactive)
CC(C)C(CO)N1C(=O)[C@@H]2[C@H]3C(=O)OCC=C[C@H]3OC23C=CCN(C(C)(C)C)C(=O)[C@@H]13 (some centres not stated)	0.0887 (inactive)	0.37	-0.217	-4.25 (inactive)	0.337 (inactive)	-0.418 (inactive)

— PubChem BioAssay
